Structures are written as SMILES. Unmarked numbers belong to inactive results. Results filed as inconclusive are left out. Calls of active or inactive are those of the source. Unless noted, calls come from the whole dose curve; as a rule, active = well fitted curve in either direction with a large enough effect (not every such curve was filed as active); inconclusive = small, poorly fitted or top-dose-only effect, or another doubt; inactive = flat fitted curve, though single readings scatter. Where only a bound is given, the exact number is not on record here.

A short description of assay [1]: AP1 Signaling Pathway (AID 357).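 Note: ME-180 reporter cells stimulated with EGF at its EC50 level; % is set by controls: 0 for no effect and ±100 for the full control effect.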 The note with it: ME-180 AP-1-bla reporter, EGF-induced, beta-lactamase ratio, 5 h; at 17.2 µM (top of the series) unless noted. In short, it runs like this:
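Read-out was the 460nm/530nm emission ratio (excitation 405nm) after CCF4 loading for 2.5 hours at room temperature. Cells carried an AP-1-driven beta-lactamase reporter, were stimulated with EC50 EGF plus compound for 5 hours, and AC50 values came from titrations.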

Assay [2] concerns the target Glucocorticoid receptor (Homo sapiens) (UniProt P04150). The experiment in a line: GR-GFP Redistribution (AID 450;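 active = compounds whose dose series gives a full or clear partial fitted curve of increased nuclear translocation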; note: potency is the fitted concentration of half-maximal effect).
Assay [3] is described as follows: Stat Signaling Pathway (AID 446).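 Note: ME-180 cervical cancer cells given 40 pM IL-6 alongside compound; SIE-controlled beta-lactamase reporter measured as 460/530 nm FRET emission ratio; % is set by controls: 0 for no effect and ±100 for the full control effect.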 Conditions: ME-180 SIE beta-lactamase reporter, IL-6 stimulated, 5 h; at 17.2 µM (top of the series) unless noted. In short, it runs like this: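 ME-180 cells carrying a SIE-driven beta-lactamase reporter are stimulated with 40 pM IL-6 for 5 h at 37C in the presence of compound. The 460/530 nm FRET substrate ratio is read after 2.5 h at RT. Data are normalised to 300 pM IL-6 and to 125 nM JAK inhibitor controls.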

Assay [4] can be described thus: qHTS Assay for Identification of Small Molecule Agonists for Hypoxia Response Element Signaling Pathway (AID 914; active = well fitted activation curve with a large enough effect in the signal ratio, with a control signal flat, not every such curve was filed as active; the % refers to the signal ratio; note: potency is the fitted concentration of half-maximal effect). Conditions: ME-180 (cervical carcinoma) HRE-bla reporter, beta-lactamase ratio, CoCl2, 17 h; activation: hits give high values. A digest of the protocol:
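Reporter activity (beta-lactamase, CCF4 460nm/530nm ratio) in HRE-bla ME-180 cells is recorded after 17 h compound exposure with EC50 CoCl2 at 37 degrees Celsius. AC50 values come from titration data.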
For orientation: Quantitative high-throughput screening tests each substance at several concentrations.

Chain of Glucocorticoid receptor (Homo sapiens) (P04150 whole entry, looked up): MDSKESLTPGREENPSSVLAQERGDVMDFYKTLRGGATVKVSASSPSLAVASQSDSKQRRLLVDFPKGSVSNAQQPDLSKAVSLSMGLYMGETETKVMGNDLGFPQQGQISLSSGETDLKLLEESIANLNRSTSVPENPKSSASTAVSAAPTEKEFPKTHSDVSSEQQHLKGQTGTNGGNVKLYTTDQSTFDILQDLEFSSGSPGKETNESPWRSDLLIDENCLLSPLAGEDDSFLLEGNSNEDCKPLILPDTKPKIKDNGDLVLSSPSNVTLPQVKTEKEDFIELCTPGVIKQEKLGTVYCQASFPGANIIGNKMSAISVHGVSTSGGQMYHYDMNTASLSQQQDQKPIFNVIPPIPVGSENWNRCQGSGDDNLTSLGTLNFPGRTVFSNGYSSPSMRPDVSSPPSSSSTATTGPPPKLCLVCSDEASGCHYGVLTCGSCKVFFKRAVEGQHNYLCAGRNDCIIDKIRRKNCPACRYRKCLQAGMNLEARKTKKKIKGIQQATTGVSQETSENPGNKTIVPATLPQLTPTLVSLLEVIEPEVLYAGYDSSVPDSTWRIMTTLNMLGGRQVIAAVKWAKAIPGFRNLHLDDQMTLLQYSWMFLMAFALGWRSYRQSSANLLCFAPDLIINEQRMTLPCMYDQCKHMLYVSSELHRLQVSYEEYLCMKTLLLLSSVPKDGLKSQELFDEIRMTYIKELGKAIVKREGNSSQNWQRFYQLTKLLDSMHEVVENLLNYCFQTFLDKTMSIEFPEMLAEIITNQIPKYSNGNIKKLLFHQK

Take `C=CCOn1c(=O)c(-c2ccc(OC)cc2)[n+]([O-])c2ccccc21`: the activity change, negative = inhibition in assay [1] was -22.9%. The Potency in assay [2] was greater than 20.6 µM.

In the case of `Cn1c(N2CCOCC2)nc2c1c(=O)n(Cc1ccc(Cl)c(Cl)c1)c(=O)n2C`, the activity change, negative = inhibition in assay [1] was -18.7%. The Potency in assay [2] was greater than 20.6 µM.

On to `CCSc1nnc(NC(=O)C(CC)(C(F)(F)F)C(F)(F)F)s1`, for which the activity change, negative = inhibition in assay [1] was -19%. In addition, in assay [2], the Potency is greater than 20.6 µM.

Turning to `CC(C)(C)c1cc(-c2ccco2)c(C#N)c(SCC#N)n1`, in assay [1], the activity change, negative = inhibition is 28.8%. For the same molecule, the Potency in assay [2] is greater than 20.6 µM.

Turning to `Cc1cc(C)n(CC(=O)N2c3ccccc3Sc3ccccc32)n1`, the activity change, negative = inhibition in assay [1] was -8.25%. For the same molecule, in assay [2], the Potency is greater than 20.6 µM.

With `CC(C)C[C@H]1C(=O)N2CCC[C@H]2[C@]2(O)O[C@](NC(=O)[C@@H]3C=C4c5cccc6[nH]c(Br)c(c56)CC4N(C)C3)(C(C)C)C(=O)N12` (stereo partly drawn), the activity change, negative = inhibition in assay [1] was -20.7%. The Potency in assay [2] is greater than 20.6 µM.

Take `C=CCn1c(SCC#N)nc2c(c1=O)C(C)(C)Cc1ccccc1-2`: the activity change, negative = inhibition in assay [1] is -2.85%. Further, in assay [2], the Potency was greater than 20.6 µM.

Consider `CCOC(=O)C1=C(CSc2nc3c(cc2C#N)CN(C)CC3)OC(N)=C(C#N)C1c1ccccc1` (stereo not drawn), for which the activity change, negative = inhibition in assay [1] is -2.2%. In assay [2], the Potency is greater than 20.6 µM.

In the case of `C=CCNC(=O)C(C#N)c1nc2ccccc2nc1N1CCCCCC1` (stereo not drawn), in assay [1], the activity change, negative = inhibition was -18.4%. The Potency in assay [2] is greater than 20.6 µM.

As to `Clc1ccc(-c2nnc3sc(Cc4cccs4)nn23)cc1`, the activity change, negative = inhibition in assay [1] is 2.06%. Further, the Potency in assay [2] was greater than 20.6 µM.

Turning to `COCc1cc(=O)[nH]c(Nc2nc3ccc(C)cc3o2)n1`, in assay [1], the activity change, negative = inhibition was -0.718%. Besides, the Potency in assay [2] is greater than 20.6 µM.

For the molecule `CCCc1cc(-c2nc(N)ncc2-c2ccc3c(c2)OCCCO3)c(O)cc1OC`, the activity change, negative = inhibition in assay [1] was -29.1%. Moreover, the Potency in assay [2] was greater than 20.6 µM.

With `CCCSc1nnc(NC(=O)Nc2ccc(F)cc2)s1`, the activity change, negative = inhibition in assay [1] was -11.2%. Also, the Potency in assay [2] is greater than 20.6 µM.

As to `Cc1ccc2[nH]c3c(N4CCCCCC4)ncnc3c2c1`, the activity change, negative = inhibition in assay [1] was -20.6%. The Potency in assay [2] was greater than 20.6 µM.

In the case of `CCOC(=O)CSc1nnc2n(Cc3ccccc3)c(=O)c3c4c(sc3n12)CCC4`, in assay [1], the activity change, negative = inhibition is -11.8%. In addition, the Potency in assay [2] was greater than 20.6 µM.

On to `CCN1CCN(c2nc3c(C)cccn3c(=O)c2/C=C(\C#N)S(=O)(=O)c2ccc(C)cc2)CC1`, for which, in assay [1], the activity change, negative = inhibition was 6.19%. Also, in assay [2], the Potency was greater than 20.6 µM.

For the molecule `CCSc1nnc(NC(=O)NC(CC)(C(F)(F)F)C(F)(F)F)s1`, the activity change, negative = inhibition in assay [1] was -15.5%. The Potency in assay [2] was greater than 20.6 µM.

As for `CCCCCCc1cc2cc(-c3nnc(-c4ccccc4O)o3)c(=O)oc2cc1O`, the activity change, negative = inhibition in assay [1] was -3.45%. For the same molecule, in assay [3], the activity, negative = inhibition was 73.1% [activator] (active). Also, in assay [4], the Potency was 3.16 µM (active).

On to `Cc1ccccc1-c1nn2c(-c3ccccc3)nnc2s1`, for which the activity change, negative = inhibition in assay [1] is -18%. In assay [2], the Potency is greater than 20.6 µM.

In the case of `c1ccc(CN2CCN(c3ncnc4c3[nH]c3ccccc34)CC2)cc1`, in assay [1], the activity change, negative = inhibition was -15.1%. In assay [2], the Potency is greater than 20.6 µM.

With `CC(C)N1CC=C2C(C#N)=C(N)C(C#N)(C#N)C(c3ccccc3)C2C1` (stereo not drawn), the activity change, negative = inhibition in assay [1] was 26.3%. In addition, the Potency in assay [2] is greater than 20.6 µM.

Turning to `CSc1nc2sc3c(c2c2nnnn12)CCCC3`, the activity change, negative = inhibition in assay [1] is 19.7%. In addition, in assay [2], the Potency was greater than 20.6 µM.

`Cc1c([C@H]2[C@@H](CC#N)C2(C)C)c2ccccc2n1C`: the activity change, negative = inhibition in assay [1] is -11.6%. Also, in assay [2], the Potency is greater than 20.6 µM.

For `COc1ccc(C2C(C#N)=C(SC)NC3=C2C(=O)CC(C)(C)C3)cc1` (stereo not drawn), the activity change, negative = inhibition in assay [1] is -6.47%. Moreover, the Potency in assay [2] was greater than 20.6 µM.

Regarding `CCCc1nc(N2CCOCC2)c(C#N)c2c1CCCC2`, the activity change, negative = inhibition in assay [1] is -22%. Moreover, in assay [2], the Potency is greater than 20.6 µM.

For `N#CC(C#N)C(c1ccsc1)c1c(-c2ccccc2)[nH][nH]c1=O` (stereo not drawn), the activity change, negative = inhibition in assay [1] was -20.2%. The Potency in assay [2] was greater than 20.6 µM.

The values are drawn from PubChem BioAssay (NCATS).
